Measured values published in PubChem BioAssay.
The source made the active and inactive calls.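 The calls were made as follows, unless noted: active = compounds that lower survival of HCT116 colon cancer cells in the luminescence readout, no numeric limit stated; inactive = the rest.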

Columns and labels:
[1] = stimulators of nuclear beta-catenin in C2C12, primary screen, imaging, WNT3A-conditioned medium, mouse C2C12, NPC library (AID 1117326; in the data active = nuclear beta-catenin stimulation mostly above about 4.2%, no sharp cut-off; inactive = mostly below about 10%; also: reference of the scale not given here); settings: stronger effect = higher value
[2] = stimulators of insulin release from INS-1E, primary screen, cell-based, 5 mM glucose, NPC library (AID 1117329;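 active = compound raises insulin release from rat beta cells at 5 mM glucose, no numeric limit stated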; also: reference of the scale not given here); settings: rat INS-1E insulin secretion, at 10 µM, stronger effect = higher value
[3] = growth inhibition of GSK3B-pretreated HCT116 cells – cell-based, CellTiter-Glo, 0.2 to 20 µM (AID 1117336;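 active = compounds lowering colon cancer cell viability after pretreatment blocking the GSK3B kinase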); settings: HCT116 viability after GSK3B inhibitor, at 20 µM, stronger effect = higher value
[4] = inhibition of endothelial tube formation, primary screen, imaging, VEGF stimulated, CD31 staining, tube area, NPC library (AID 1117340;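 active = compound that reduces growth-factor-driven endothelial tube area in a mixed cell culture, no cutoff stated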); settings: VEGF-stimulated ADSC/ECFC co-culture, at 10 µM, stronger effect = higher value
[5] = glucagon-like peptide 1 release enhancers, primary assay, NCI-H716 cell line, NPC library (AID 1117341;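 active = compound raises GLP1 secretion from the human gut endocrine cells, with no numeric limit stated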; also: reference of the scale not given here); settings: NCI-H716 cells, at 10 µM, stronger effect = higher value
[6] = HCT116 colon cancer cell growth inhibition, primary screen, CellTiter-Glo luminescence, NPC library (AID 1117342); settings: at 20 µM (top of the series)
[7] = CellTiter-Glo luminescent readout of SW480 viability loss, NPC library primary (AID 1117343;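 active = compounds that lower viability of the colon cancer cells in the luminescence readout, with no numeric limit stated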); settings: CellTiter-Glo luminescence; at 20 µM (top of the series)
[8] = decreased DLD-1 cellular survival, CellTiter-Glo luminescent readout, NPC compound collection, primary HTS (AID 1117346;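 active = compounds that lower survival of DLD-1 colon cancer cells in the luminescence readout, no cutoff given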); settings: DLD-1 viability, CellTiter-Glo luminescence; at 20 µM (top of the series)

| Compound | nuclear beta-catenin stimulation ([1]; at 10 µM) | nuclear beta-catenin stimulation ([1]; stimulation, at 2 µM) [%] | insulin secretion stimulation [2] | viability decrease [3] | tube area decrease [4] | GLP1 secretion stimulation [5] | inhibition of viability [6] | viability decrease (inhibition) [7] | viability decrease (inhibition) [8] |
| --- | --- | --- | --- | --- | --- | --- | --- | --- | --- |
| COc1ccc(S(=O)(=O)N2c3ccc(Cl)cc3[C@@](O)(c3ccccc3Cl)[C@H]2C(=O)N2CCC[C@@H]2C(N)=O)cc1OC | 0.6% (inactive) | -0.8 | 2.35% (inactive) | 47.7% (inactive) | -23.5% (inactive) | -0.7% (inactive) | 34% (inactive) | 0.4% (inactive) | 4.6% (inactive) |
| O=C(NCN1CCOCC1)c1cnccn1 | 1.4% (inactive) | 0.7 | 0.2% (inactive) | 15.3% (inactive) | 7.8% (inactive) | -2.9% (inactive) | 29.4% (inactive) | 40.1% (inactive) | 8.3% (inactive) |
| COc1cc(C(=O)N2CCCCCCC2)cc(OC)c1OC | 0.9% (inactive) | -1.2 | 5% (inactive) | -2.3% (inactive) | -2.6% (inactive) | 2.6% (inactive) | 17.8% (inactive) | -7.8% (inactive) | 7.8% (inactive) |
| O=C(Nc1ccc(Br)cc1)c1cc(Br)c(Br)s1 | 24.1% (inactive) | -0.1 | 3.5% (inactive) | 99.8% (active) | 108% (active) | -2% (inactive) | 99.7% (active) | 102% (active) | 102% (active) |
| CC(=O)/C=C/C=C1/C2CCC(C2)C1(C)C (configuration not stated) | 1.2% (inactive) | 3.3 | 0.6% (inactive) | -80% (inactive) | -0.7% (inactive) | 0.1% (inactive) | -1.1% (inactive) | 27% (inactive) | -15.2% (inactive) |
| CC(C)Cc1ccc(CC(=O)O)cc1 | -0.7% (inactive) | -0.2 | 0.2% (inactive) | -11.5% (inactive) | -13.7% (inactive) | -1.8% (inactive) | -3.5% (inactive) | 4.2% (inactive) | -8% (inactive) |
| CCCCCC(N)=O | 1.3% (inactive) | 2.1 | -1.1% (inactive) | -27.2% (inactive) | 8.8% (inactive) | 0.3% (inactive) | 2.8% (inactive) | 44.1% (inactive) | -11.8% (inactive) |
| C/C=C(/C(=C/C)c1ccc(OC(C)=O)cc1)c1ccc(OC(C)=O)cc1 | 18.1% (inactive) | 2.9 | 1.65% (inactive) | 108% (active) | 65.4% (active) | 11.9% (inactive) | 108% (active) | 129% (active) | 97.2% (active) |
| Nc1c(N=Nc2ccc(-c3ccc(N=Nc4cc(S(=O)(=O)O)c5ccccc5c4N)cc3)cc2)cc(S(=O)(=O)O)c2ccccc12 | -3.3% (inactive) | 0.3 | 2% (inactive) | -26.6% (inactive) | 16.8% (inactive) | -1.7% (inactive) | -132% (inactive) | -0.2% (inactive) | -66.6% (inactive) |
| CC(=O)SCC(CC(=O)c1ccc(C)cc1)C(=O)O (configuration not stated) | 0.5% (inactive) | -0.4 | 2.9% (inactive) | -5.5% (inactive) | -18.7% (inactive) | 1.4% (inactive) | -12.2% (inactive) | -19.1% (inactive) | -15.2% (inactive) |
| CCCCCCCCCCCCOCCOCCOCCOCCOCCOCCOCCOCCOCCO | 3.9% (inactive) | 1.9 | 0.8% (inactive) | 78.1% (active) | 47.8% (active) | 33.5% (active) | 96.8% (active) | 124% (active) | 104% (active) |
| Oc1ccccc1C=NCc1ccccc1 | -0.8% (inactive) | -0.6 | -2.2% (inactive) | 0.9% (inactive) | -29.7% (inactive) | 3.8% (inactive) | 0.1% (inactive) | 13.6% (inactive) | 0.75% (inactive) |
| COc1cccc(CCc2ccccc2OCC(CN(C)C)OC(=O)CCC(=O)O)c1 (configuration not stated) | -0.6% (inactive) | 3.9 | 11.9% (inactive) | 53.9% (active) | 0.9% (active) | 8.6% (inactive) | 72.9% (active) | 87.5% (active) | 21.8% (inactive) |
